± gives the standard deviation of the averaged measurements.
Key:
Conditions in all cases: concentration: 10 µM; 24 h
[1] = tested on: HCC1569; assay: cell number relative to DMSO (% of DMSO); higher = more cells (less growth inhibition / toxicity)
Method in brief: (§1)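 H1.0 nuclear intensity or cell number is expressed as percent of the plate control, with the median of replicates taken. HCC1569 and TDF cells were treated with compounds at 10 µM for 24 h at 37 °C, in triplicate, then fixed and immunostained for H1.0 with DAPI as a nuclear stain. HCC1569 values were smoothed to correct for positional effects.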

[2] = tested on: TDF; assay: as above
Method in brief: as §1

[3] = tested on: TDF; assay: H1.0 immunofluorescence intensity relative to DMSO (% of DMSO); higher = stronger H1.0 induction, active = 120 or more
Method in brief: as §1

[4] = tested on: HCC1569; assay: H1.0 immunofluorescence intensity relative to DMSO (% of DMSO); higher = stronger H1.0 induction, active = 140 or more
Method in brief: as §1
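Wherever H1.0 immunofluorescence intensity relative to DMSO is given: TDF is a line of transformed human dermal fibroblasts of mesenchymal origin.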
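Wherever cell number relative to DMSO is given: TDF denotes transformed human dermal fibroblasts of mesenchymal origin.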

| SMILES | cell number [1] | cell number [2] | H1.0 immunofluorescence intensity [3] | H1.0 immunofluorescence intensity [4] |
| --- | --- | --- | --- | --- |
| Cc1cc2nc(NCCCO)n(CC(=O)c3cc(C(C)(C)C)c(O)c(C(C)(C)C)c3)c2cc1C | 67.9 | 78.5 | 97.1 (inactive) | 173 (active) |
| COc1ccc(-c2cnc3c(-c4ccsc4)cnn3c2)cc1 [VEGF Receptor 2 Kinase Inhibitor IV] | 94.9 | 95.5 | 89 (inactive) | 109 (inactive) |
| CC(C)NCC(O)COc1cccc2[nH]ccc12 (stereo not drawn) [S(-)-Pindolol] | 102 | 107 | 84.4 (inactive) | 98.4 (inactive) |
| O=C(Nc1ccc(Cl)cc1)c1ccccc1NCc1ccncc1 [VEGF Receptor Tyrosine Kinase Inhibitor II] | 106 | 96.3 | 96.5 (inactive) | 98.1 (inactive) |
| CN1CCN(CCCN2c3ccccc3Sc3ccc(C(F)(F)F)cc32)CC1.Cl.Cl [Trifluoperazine dihydrochloride] | 87.3 | 108 | 107 (inactive) | 141 (active) |
| CCCCC=CCCCCCCCC(=O)O [9(Z)-Tetradecenoic acid] | 98.2 | 105 | 104 (inactive) | 99.8 (inactive) |
| CN1C2CCC1CC(OC(c1ccccc1)c1ccccc1)C2.CS(=O)(=O)O (stereo not given) [Benztropine mesylate] | 97.2 | 114 | 97.6 (inactive) | 97.7 (inactive) |
| COc1cc2nc(N3CCN(C(=O)C4COc5ccccc5O4)CC3)nc(N)c2cc1OC.CS(=O)(=O)O (stereo not given) [Doxazosin mesylate] | 99.9 | 103 | 95.5 (inactive) | 110 (inactive) |
| CCCCCC(O)C=CC1OC(O)CC(O)C1CC=CCCCC(=O)O (stereo not given) [Thromboxane B2] | 96.2 | 95.2 | 102 (inactive) | 97.9 (inactive) |
| CCCCCCCCC=CCCCCCCCC(=O)NCCc1ccc(O)c(O)c1 [Oleoyl dopamine] | 98.1 | 88.4 | 103 (inactive) | 118 (inactive) |
| COc1ccc(-n2c(SCC#N)nc3sc4c(c3c2=O)CCCC4)cc1 | 91.9 | 92.5 | 86.3 (inactive) | 108 (inactive) |
| Cc1cc(NC(=O)CS(=O)(=O)c2cn(Cc3cc(Br)ccc3F)c3ccccc23)no1 | 82.5 | 99.6 | 90 (inactive) | 151 (active) |
| COc1cc(CNC(=O)CCCCCCC(C)C)ccc1O [Dihydrocapsaicin] | 96.7 | 101 | 91.1 (inactive) | 97 (inactive) |
| CS(=O)(=O)O.Cc1ccc(N(CC2=NCCN2)c2cccc(O)c2)cc1 [Phentolamine mesylate] | 99 | 105 | 97.7 (inactive) | 99.6 (inactive) |
| NC(N)=NCc1cccc(I)c1 [N-(3-iodobenzyl)guanidine] | 108 | 97.3 | 104 (inactive) | 105 (inactive) |
| CN(C)CCCN1c2ccccc2Sc2ccccc21.Cl [Promazine hydrochloride] | 103 | 107 | 118 (inactive) | 110 (inactive) |
| CCCCCCCCCCCCCCC[C@@H](O)[C@@H](N)CO [(2S,3R)-2-amino-1,3-octadecanediol] | 97.2 | 39.4 | 120 (active) | 96.2 (inactive) |
| CC(=O)C1CCC2C3CC=C4CC(O)CCC4(C)C3CCC12C (stereo not given) [Pregnenolone] | 102 | 102 | 95.7 (inactive) | 112 (inactive) |
| CCCCCN(CCCCC)C(=O)C(CCC(=O)[O-])NC(=O)c1ccc(Cl)c(Cl)c1.[Na+] (stereo not given) [Lorglumide sodium] | 103 | 107 | 100 (inactive) | 89.8 (inactive) |
| COC(=O)C(=C1OC(=O)C(c2ccccc2)=C1O)c1ccccc1 [Vulpinic acid] | 98.5 | 95.3 | 89.4 (inactive) | 91.2 (inactive) |
| CC(C(=O)O)c1cccc(Oc2ccccc2)c1 (stereo not given) [Fenoprofen] | 102 | 101 | 94.2 (inactive) | 120 (inactive) |
| CCCCCCCCC=CCCCCCCCCOCC(COP(=O)([O-])OCC[N+](C)(C)C)OC(C)=O (stereo not given) | 101 | 114 | 94 (inactive) | 98.3 (inactive) |
| CC(=O)NC1C(N=C(N)N)C=C(C(=O)O)OC1C(O)C(O)CO (stereo not given) | 102 | 115 | 99.2 (inactive) | 99 (inactive) |
| COc1cc2ncnc(Nc3ccc(Cl)cc3F)c2cc1OC.Cl | 83.3 | 102 | 95.7 (inactive) | 141 (active) |
| CS(=O)(=O)O.Cn1cc(C(F)(F)F)nc1-c1ccc(OCC(O)CNCCOc2ccc(O)c(C(N)=O)c2)cc1 (stereo not given) | 97.2 | 92.5 | 94.5 (inactive) | 96.4 (inactive) |

| SMILES | cell number [1] | cell number [2] | H1.0 immunofluorescence intensity [3] | H1.0 immunofluorescence intensity [4] |
| --- | --- | --- | --- | --- |
| Cc1cnc(C(=O)NCCc2ccc(S(=O)(=O)NC(=O)NC3CCCCC3)cc2)cn1 [Glipizide] | 106 ± 3.7 | 107 ± 6.9 | 96.6 (inactive) | 103 (inactive) |
| Cc1nc(N)sc1-c1ccnc(Nc2ccc(N3CCOCC3)cc2)n1 | 62.2 | 42.5 | 105 (inactive) | 99.1 (inactive) |
| CN1C(=O)CCC1c1cccnc1 (single isomer, unassigned; (-)) [(-)-Cotinine] | 102 ± 1.1 | 112 ± 5.4 | 93.5 (inactive) | 93 (inactive) |
| N[C@@H](Cc1ccc(F)cc1)C(=O)O [p-Fluoro-L-phenylalanine] | 104 | 102 | 93.4 (inactive) | 106 (inactive) |
| Nc1nc(Nc2ccc(S(N)(=O)=O)cc2)nn1C(=S)Nc1c(F)cccc1F [Cdk1/2 Inhibitor III] | 51.9 | 14.2 | 133 (active) | 128 (inactive) |
| CN(C)CCC=C1c2ccccc2Sc2ccc(Cl)cc21.Cl [Chlorprothixene hydrochloride] | 90.2 | 106 | 116 (inactive) | 127 (inactive) |
| CCCCCC=CCC=CCC=CCCCCC(=O)O [γ-Linolenic acid (18:3 n-6)] | 99.3 | 96.9 | 96.6 (inactive) | 98.8 (inactive) |
| Nc1cc(=O)nc(N)[nH]1 [2,6-Diamino-4-pyrimidinone] | 99.3 | 104 | 93.6 (inactive) | 97.1 (inactive) |
| CC(=O)c1ccc(S(=O)(=O)NC(=O)NC2CCCCC2)cc1 [Acetohexamide] | 105 | 107 | 102 (inactive) | 109 (inactive) |
| CNc1nc(-c2ccc3c(N)n[nH]c3c2)cc(N2C[C@@H](C(=O)NC3CCCCC3)CC[C@H]2C)n1 | 52.3 | 77.9 | 115 (inactive) | 161 (active) |
| COC(=O)/C=C/c1cccc(N(Cc2ccc(-c3ccc(N(C)C)cc3)cc2)C(=O)C2CCCCC2)c1 | 91.5 | 95.9 | 90.7 (inactive) | 106 (inactive) |
| Br.C=CCN1CCc2c(cc(O)c(O)c2Br)C(c2ccccc2)C1 (stereo not drawn) [R(+)-6-Bromo-APB hydrobromide] | 89.1 | 87.2 | 89.7 (inactive) | 99.2 (inactive) |
| CC(C)C1NC(=O)C(CCCCN)NC(=O)C(Cc2c[nH]c3ccccc23)NC(=O)C(Cc2ccc(O)cc2)NC(=O)C(C)N(C)C(=O)C(Cc2ccccc2)NC1=O (stereo not given) [Seglitide] | 89.8 | 98.2 | 102 (inactive) | 152 (active) |
| CCCCCCCCOC(=O)C=Cc1ccc(O)c(O)c1 [n-Octyl caffeate] | 54.1 | 78.8 | 93.6 (inactive) | 120 (inactive) |
| CC(C[N+](C)(C)C)OC(N)=O.[Cl-] (stereo not given) [Bethanechol chloride] | 91.3 | 100 | 92.6 (inactive) | 99.3 (inactive) |
| O=C(O)CCCC=CCC1C2CCC(O2)C1CNNC(=O)Nc1ccccc1 (stereo not given) | 102 | 103 | 92.8 (inactive) | 99.7 (inactive) |
| Cl.NC12CC3CC(CC(C3)C1)C2 [Amantadine hydrochloride] | 107 | 109 | 104 (inactive) | 98.4 (inactive) |
| CC12CCc3occc3C1CCC13CC(CCC12)C(O)(CO)C3 (stereo not given) [Cafestol] | 103 | 101 | 103 (inactive) | 88.2 (inactive) |
| Cc1[nH]c2ccccc2c1CCNC(=O)c1ccccc1F [2-fluoro-N-[2-(2-methyl-1H-indol-3-yl)ethyl]benzamide] | 100 | 106 | 110 (inactive) | 93.6 (inactive) |
| O=C(NC(Cc1cc(=O)[nH]c2ccccc12)C(=O)O)c1ccc(Cl)cc1 (stereo not given) [Rebamipide] | 104 | 99.7 | 93.2 (inactive) | 105 (inactive) |
| CCCCCCCCCCCCCCCCCCC(=O)O [Nonadecanoic acid] | 96.7 | 102 | 101 (inactive) | 98 (inactive) |
| Clc1ccc(C(Cn2ccnc2)OCc2ccsc2Cl)c(Cl)c1 (stereo not given) [Tioconazole] | 102 | 94.9 | 103 (inactive) | 113 (inactive) |
| Nn1nnc2ccccc21 [1-Aminobenzotriazole] | 106 | 107 | 92.8 (inactive) | 85.9 (inactive) |
| Cc1ccccc1C(OCCN(C)C)c1ccccc1.O=C(O)CC(O)(CC(=O)O)C(=O)O (stereo not given) [Orphenadrine citrate] | 111 | 113 | 91.6 (inactive) | 96.1 (inactive) |
| N=C([NH3+])N1CCc2ccccc2C1.N=C([NH3+])N1CCc2ccccc2C1.O=S(=O)([O-])[O-] [Debrisoquin sulfate] | 104 | 107 | 101 (inactive) | 101 (inactive) |
